HP1b chromo inh: HP1-beta chromodomain-methylated histone interaction inhibition. AlphaScreen HP1-beta / biotin-H3K9me3 peptide binding. Potency, µM (doses to about 114 µM), inactives show top-dose activity change, negative = inhibition, usual class: inhibitors. 0.56% of 390,000 active; further: potency means the concentration at half of the fitted maximal effect; nearly all actives have a fitted effect of over 70% in size
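HP1-beta protein (50 nM final) preincubated 30 min at room temperature with biotinylated H3(1-18)K9me3 peptide (50 nM) in PBS pH 7.4, 0.01% Tween-20, then compound added for 30 min. AlphaScreen streptavidin donor/nickel chelate acceptor beads (10 ug/mL final), 30 min dark, luminescence read.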
BAZ2B block: blocks human BAZ2B. Q9UIF8. AlphaScreen BAZ2B-H3K14Ac peptide displacement. Potency, µM (series often up to 114 µM), without a hit: at the top dose activity change, negative = inhibition, most hits filed as inhibitors. 4.4% of 360,000 active; further: potency means the concentration at half of the fitted maximal effect; on the % scale 0 is the no-effect control and ±100 the full control effect; nearly all actives have a fitted effect of over 60% in size
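Inhibition is scored as reduced AlphaScreen emission. The BAZ2B/b-H3(5-23)K14Ac complex (50 nM each) in PBS pH 7.4, 0.01% Tween-20 meets compound (up to 110 uM) for 30 min at RT before bead addition.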
CtBP-E1A inh: blocks the CtBP interaction with E1A; AlphaScreen GST-E1A/His-CtBP binding, 1536-well; active compounds read low; activity change, % (concentration not given with the values); 0.49% of 340,000 active; AID 651724; in the data active means activity change below about -65%; inconclusive means mostly about -30% to -63%; further: on the % scale 0 is the no-effect control and ±100 the full control effect
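In 5 uL wells, 23 nL compound meets equimolar GST-E1A and His-CtBP (5X stock 125 nM each) for 2 h, 37 °C. Beads (5X, 50 ug/mL) then 1 h, 37 °C, dark.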
Six1-Eya2 inh: blocks human Six1 binding to Eya2; Q15475+O00167; AlphaScreen GST-Six1/His-Eya2 binding, biochemical; active compounds read low; activity change, % (no concentration beside the values); 0.56% of 360,000 active; AID 651725; in the data active means activity change below about -65%; inconclusive means mostly about -30% to -63%; further: on the % scale 0 is the no-effect control and ±100 the full control effect
Target sequence (O00167 whole entry, looked up): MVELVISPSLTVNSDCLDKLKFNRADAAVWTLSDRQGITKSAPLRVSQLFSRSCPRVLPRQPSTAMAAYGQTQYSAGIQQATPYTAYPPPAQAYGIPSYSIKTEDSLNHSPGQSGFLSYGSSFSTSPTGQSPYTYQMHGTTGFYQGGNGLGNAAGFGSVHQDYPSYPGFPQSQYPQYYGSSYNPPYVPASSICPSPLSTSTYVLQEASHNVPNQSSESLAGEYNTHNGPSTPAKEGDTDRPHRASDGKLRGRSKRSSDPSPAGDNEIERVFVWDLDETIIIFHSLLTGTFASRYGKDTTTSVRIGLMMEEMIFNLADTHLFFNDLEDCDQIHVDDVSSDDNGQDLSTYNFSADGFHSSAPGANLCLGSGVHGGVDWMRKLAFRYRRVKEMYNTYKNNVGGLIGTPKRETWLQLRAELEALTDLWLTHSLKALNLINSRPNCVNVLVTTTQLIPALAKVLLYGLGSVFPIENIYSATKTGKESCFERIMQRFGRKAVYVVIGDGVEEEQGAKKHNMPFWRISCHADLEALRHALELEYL
Target sequence (Q15475 whole entry, looked up): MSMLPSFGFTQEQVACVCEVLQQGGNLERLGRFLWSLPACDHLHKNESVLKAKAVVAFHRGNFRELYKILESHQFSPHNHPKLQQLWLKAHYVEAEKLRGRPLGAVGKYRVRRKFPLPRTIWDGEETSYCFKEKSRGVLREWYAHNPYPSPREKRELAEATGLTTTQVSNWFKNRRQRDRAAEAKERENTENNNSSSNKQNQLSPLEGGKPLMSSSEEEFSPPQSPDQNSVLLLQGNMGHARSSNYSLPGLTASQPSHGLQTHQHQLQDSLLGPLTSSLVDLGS
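Compounds are tested against tagged Six1 and Eya2 proteins bridged by glutathione donor and nickel acceptor beads; after a one-hour incubation at 37 °C without light, AlphaScreen emission is recorded.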
TDP1 block: blocks human tyrosyl-DNA phosphodiesterase 1; Q9NUW8; recombinant TDP1, AlphaScreen DNA substrate cleavage; Potency, µM (highest dose often 130 µM), for the others: at the highest dose activity change, negative = inhibition, hits mostly inhibitors; 0.28% of 350,000 active; AID 485290; further: potency means the concentration at half of the fitted maximal effect; on the % scale 0 is the no-effect control and ±100 the full control effect; nearly all actives have a fitted effect of over 40% in size
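Steps: enzyme plus compound, 15 min RT; add biotin/phosphotyrosine-FITC oligonucleotide (15 nM final), react 5 min; add donor/acceptor beads (10 ug/ml final), 10 min; read AlphaScreen. Tdp1 at 1 nM final.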
JMJD2A Tudor: JMJD2A Tudor domain (human) inhibition. 4.4% of 390,000 active. O75164. Potency, µM (doses to about 114 µM), for the others: top-dose activity change, negative = inhibition, hits mostly inhibitors. AID 504339. AlphaScreen JMJD2A-Tudor / H3K4me3 peptide binding; further: potency means the concentration at half of the fitted maximal effect; on the % scale 0 is the no-effect control and ±100 the full control effect; nearly all actives have a fitted effect of over 50% in size
An asterisk follows results filed as active; ? = inconclusive; . = no result shown; [ ] = dose if it differs, or a comment. A selection: hits, their analogues and other compounds. The true share with any hit is near 5.3%. Unless noted, the call rests on the fitted dose curve; in most records, active means well fitted inhibition curve with a large enough effect; inconclusive means small, poorly fitted or top-dose-only effect; inactive means no such curve, though single readings can be large or run the other way.

SMILES	HP1b chromo inh	BAZ2B block	CtBP-E1A inh	Six1-Eya2 inh	TDP1 block	JMJD2A Tudor
Cc1cc(Cl)ccc1NC(=O)CCn1nc(C)c2c(C)n(-c3ccccc3)nc2c1=O	18.1%	?	.	.	-2.8%	-25.5%
Cn1c(Cc2cccc3ccccc23)nnc1SCC(=O)N1CCN(c2ccccc2)CC1	-6.6%	?	-19.0	-6.5	3.1%	79.4µM*
CN(C(=O)CSc1nc(C2CCCC2)nc2c1c(=O)n(C)c(=O)n2C)c1ccccc1	42.5%[57 µM]	23.6%	.	.	5.4%	-9.7%
COc1ccc(CN(CCN(C)C)Cc2ccccc2)c(OC)c1	-38.6%	79.4µM*	1.9	-3.3	-1.0%	2.51µM*
Cc1ccccc1N=Cc1cccc(O)c1O	?	39.8µM*	1.0	?	7.9%	39.8µM*
CC(C)(C)c1nc(CN2CCOCC2)cc(CN2CCOCC2)c1O	13.6%	-32.2%	-0.2	-10.0	9.8%	31.6µM*
COc1ccc(C2CC3(CC(C)(C)NC(=S)N3)Oc3cc(O)cc(C)c32)cc1 (stereo unspecified)	-4.2%	?	-5.9	-16.0	2.3%	-34.9%
O=C(NNc1cccc(Cl)n1)Nc1ccc(Cl)cc1	36.4%	5.9%	1.1	-0.2	-1.1%	7.6%
CCN1CCN(c2nc(-c3ccccn3)nc3ccccc23)CC1	11.1%	?	?	?	6.0%	?
COc1ccc(/C(=N/O)C(C)(C)NO)cc1	?	50.1µM*	5.7	9.6	-2.0%	39.8µM*
CCCCNC(=O)NC1(C(F)(F)F)Oc2ccccc2O1	27.3%	40.6%	-6.5	11.2	4.5%	-20.3%
CC1=C(C#N)c2nc(N)c(C#N)c(C)c2/C1=C\c1ccc(OCC(=O)O)c(Cl)c1	?	50.1µM*	?	?	0.0%	20µM*
COc1ccc(C2c3c(ncn(CCc4ccccc4)c3=N)Oc3ccc4ccccc4c32)cc1OC (stereo unspecified)	.	.	.	.	4.3%	?
c1ccc(-n2ncc3c(NCCN4CCOCC4)ncnc32)cc1	25.4%	-0.5%	-11.4	-5.7	5.2%	?
O=S(=O)(NCC1CCN(Cc2ccccc2)CC1)c1ccccc1C(F)(F)F	7.2%	-14.1%	-6.4	-5.9	6.2%	-5.3%
COc1ccc(CN2CCCCCC2)cc1	23.9%	-0.9%	3.3	-4.9	.	1µM*
CCc1nc(Nc2ccccc2F)c2oc3ccccc3c2n1	35.4%	56.2µM*	8.3	22.4	.	-3.5%
Cc1cccc(N2CCN(S(=O)(=O)c3ccc4c(c3)C(C(C)C)C(=O)N4)CC2)c1C (stereo unspecified)	24.3%	-8.4%[57.1 µM]	.	.	6.3%	-33.3%
Cc1ccc(-n2c(-c3cc(C)n(C)n3)n[nH]c2=S)cc1	14.2%	-25.6%	1.7	3.8	-1.1%	7.08µM*
O=C(CSc1n[nH]c(-c2ccccn2)n1)Nc1ccc(F)cc1	32.2%	3.98µM*	-94.8*	?	3.7%	5.62µM*
C=C(C)C(=O)Nc1cccc(C2=NOC3(C2)C[C@@H](C(N)=O)N(C(=O)c2cc([N+](=O)[O-])cc([N+](=O)[O-])c2C)C3)c1 (stereo partly specified)	6.31µM*	28.2µM*	5.3	-24.6	.	17.8µM*
COC(=O)Cc1c[nH]c2cccc(OCC(O)CN(Cc3ccc([N+](=O)[O-])cc3)C(C)(C)C)c12 (stereo unspecified)	?	70.8µM*	-23.1	-23.5	10.5%	?
COC(=O)c1cc2sccc2n1CC(=O)Nc1ccc(OC)c(OC)c1	11.7%	-6.6%	.	.	-2.0%	-19.6%
Cc1c(Cl)c(-c2n[nH]c(=S)n2-c2ccc(F)cc2)nn1C	27.5%	-5.0%	-3.1	7.2	2.9%	44.7µM*
Clc1ccc(OCCN2CCCCC2)c(Cl)c1	44.7µM*	50.1µM*	4.7	-0.8	-1.8%	5.62µM*
SMILES	HP1b chromo inh	BAZ2B block	CtBP-E1A inh	Six1-Eya2 inh	TDP1 block	JMJD2A Tudor
COc1cc(CC(=O)O)ccc1O	24.2%	-0.9%	-7.5	9.3	0.0%	-25.2%
CCN(Cc1ccccc1)S(=O)(=O)c1ccc(C(=O)N(CCCN(C)C)c2nc3c(C)c(C)ccc3s2)cc1	-10.8%	10µM*	?	-17.9	5.9%	?
O=C1Cc2cc(S(=O)(=O)N3CCN(c4ccc([N+](=O)[O-])cc4)CC3)ccc2N1	.	.	.	.	.	-31.2%
CN1CCN(c2oc(-c3ccccc3)nc2S(=O)(=O)c2ccc(Br)cc2)CC1	?	35.5µM*	-19.2	-21.6	12.1%	56.2µM*
CCOc1cc(/C=C2\C(=O)N(c3ccc(C(N)=O)cc3)N=C2C)ccc1OC(=O)c1cccs1	-21.4%	50.1µM*	-2.2	-7.1	4.0%	-28.1%
O=C(Nc1ccncc1)c1ccc(Cl)cc1	28.8%	-0.5%	9.1	10.6	.	-7.8%
O=C(Nc1ccccc1N1CCCCC1)c1ccc(Cl)c([N+](=O)[O-])c1	-17.8%	?	-3.2	-25.9	10.0%	?
Cc1ccc(S(=O)(=O)Nc2cccc3ccccc23)cc1	12.0%	.	.	.	-0.4%	-11.0%
COc1ccc(C(=O)N/C(=C\c2cccc([N+](=O)[O-])c2)C(=O)Nc2cccc(C(=O)O)c2)cc1	14.2%	-3.2%	.	-0.8	0.0%	0.8%[11.4 µM]
O=C(Cn1nnc(-c2ccccc2)n1)N/N=C/c1cccc([N+](=O)[O-])c1O	29.0%	44.7µM*	?	?	5.8%	?
C=CCc1ccccc1OCCn1ccnc1	?	50.1µM*	0.0	22.0	-3.3%	-90.8%[57.1 µM]
COc1ccccc1OCCCCCCN1CCOCC1	?	50.1µM*	-16.4	-16.3	.	20µM*
COC(=O)c1cc2c(-c3ccccc3)cc3ccccn3c-2c1C(=O)OC	?	12.6µM*	?	?	10.5%	44.7µM*
O=C(N/N=C/C(Cl)=C/c1ccc([N+](=O)[O-])cc1)C(=O)Nc1ccc(C(=O)O)cc1	?	?	-98.3*	-19.3	4.7%	-33.8%[11.4 µM]
Cc1nc2ccc(S(=O)(=O)CCC(=O)Nc3ccc(F)cc3C)cc2s1	-10.5%	-2.8%	.	.	5.1%	70.8µM*
CCn1c(=O)n(CC)c2cc(N3CCCC3)c(NC(=O)c3cc(Cl)ccc3OC)cc21	?	25.1µM*	4.6	-1.9	13.6%	50.1µM*
Cc1ccc(NC(=O)CN2CCN(C)CC2)cc1Br	?	50.1µM*	.	2.1	.	5.62µM*
S=C1NCCc2ccccc2C1c1ccccc1Cl (stereo unspecified)	-14.1%	44.7µM*	-7.8	-10.8	13.5%[56.1 µM]	?
BrC(=C\c1ccccc1)/C=N/n1cnnc1	21.7%	-3.2%	.	-1.5	-2.5%	-6.5%
COc1ccc(C(=O)NC(=S)Nc2nnn(C)n2)cc1	-36.9%	50.1µM*	1.5	0.5	-2.7%	31.6µM*
Nc1ccn([C@@H]2CC[C@H](CO)O2)c(=O)n1	.	.	.	.	2.6%[21 µM]	.

From PubChem
